The panel holds about 79,000 compounds, 15% with a hit somewhere; the sample as a whole holds those more often. Unmarked numbers belong to inactive results. Calls of active or inactive are those of the source. No stated cut-off is given here; in the data, active means growth inhibition above about 70%; inactive means the rest.

This experiment can be described thus: NCI Yeast Anticancer Drug Screen. Data for the mlh1 rad18 strain (AID 175). The conditions noted are these: S. cerevisiae mlh1 rad18 strain growth inhibition; at 5.0 µM (retest, dose inferred, filed as 0.5); active compounds read high. The method, boiled down:
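Test agents were incubated with a yeast strain of defined genotype (DNA damage repair defect). Inhibition of growth was derived by comparison with vehicle-exposed cultures.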
As to `CC12CCC(c3sc(N)c(C#N)c31)C2(C)C` (stereo unspecified), the growth inhibition is -36%.

As to `O=C1/C(=C/c2cccc(F)c2)CCCc2ccccc21`, the growth inhibition is 2%.

As to `CC(=O)N[C@H]1CC[C@H]2[C@@H]3CCC4=CC(=O)CC[C@]4(C)[C@H]3CC[C@]12C`, the growth inhibition is -4%.

Regarding `C/C(=N/O)c1ccc2c(c1)C(=NO)c1cc(/C(C)=N/O)ccc1-2`, the growth inhibition was 1%.

Regarding `Cc1cccc(N2C(c3ccccc3)c3ccc(C)cc3NS2=O)c1` (stereo unspecified), the growth inhibition is -4%.

With `[Pt].c1ccc(P(CCP(CCP(c2ccccc2)c2ccccc2)CCP(c2ccccc2)c2ccccc2)c2ccccc2)cc1`, the growth inhibition is 17%.

Take `Cc1cc(I)ccc1NC(=S)Nc1ccccc1F`: the growth inhibition was -4%.

Consider `FC(F)(F)c1ccccc1NC(=S)SCc1ccc(Cl)cc1`, for which the growth inhibition was -3%.

As to `COC(=O)C1(C)CC2C(C)(CCC3(C)C4=CC=C5C(=CC(=O)C(O)=C5C)C4(C)CCC23C)CC1O` (stereo unspecified), the growth inhibition was 50%.

For the compound `CC1CCC(=NNC(N)=O)CC1` (stereo unspecified), the growth inhibition was -1%.

Take `CCOC(=O)C(NS(=O)(=O)c1ccccc1)(C(F)(F)F)P(=O)(OCC(C)C)OCC(C)C` (stereo unspecified): the growth inhibition is 0%.

In the case of `O=[N+]([O-])c1ccc(/C=N/NC2=CS(=O)(=O)C=C2)cc1`, the growth inhibition was -4%.

For the compound `CC(C)c1ccc2c(c1)CCC1C(C)(CNC(=O)S)CCCC21C.[Zn+2]` (stereo unspecified), the growth inhibition was 5%.

Turning to `Cc1ccc(N=Nc2sc(N)nc2C)cc1C`, the growth inhibition is -125%.

For the compound `CC(C)(C)C1CCC2c3c([nH]c4ccccc34)C3C(=O)N(c4ccc(C(=O)O)cc4)C(=O)C3C2C1` (stereo unspecified), the growth inhibition is 97% (active).

In the case of `O=C(CBr)Nc1ccc(Cc2ccc(NC(=O)CBr)cc2)cc1`, the growth inhibition is 25%.
